Measured values reported in PubChem BioAssay (EPA / NIEHS).
Active and inactive are the calls of the source. The calls were made as follows: active = hit-call score of the fitted dose curve at least 0.9, where 1 is the maximum; inactive = score below 0.9.

Experiments:
[1] = CEETOX_H295R_PROG: CeeTox H295R High-throughput Steroidogenesis Assay for Progesterone (PROG) (AID 2283442); details: actives raise or lower the signal;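 as to AC50: human H295R adrenal cells primed with 10 µM forskolin before dosing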
Method in brief: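 Measured analyte is progesterone secreted by H295R cells at 48 h of chemical treatment, following 10 uM forskolin priming. Quantitation used HPLC-MS/MS against a 7-point standard curve; cytotoxicity was checked by MTT absorbance.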

[2] = read-out: Tumor necrosis factor receptor superfamily member 6 (Homo sapiens) (UniProt P25445); assay: LTEA_HepaRG_FAS: Life Technologies and Expression Analysis (LTEA) Assay for Fas cell surface death receptor (FAS) using HepaRG (AID 2283447); details: mRNA level, 48 h; actives raise or lower the signal
Method in brief: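 Differentiated HepaRG cells in serum-free induction medium were exposed 48 h to 8 half-log concentrations up to 100 uM in 0.5% DMSO, in duplicate. FAS mRNA was measured by qRT-PCR normalised to ACTB, GAPDH and POLR2A; bidirectional fit versus DMSO.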

[3] = read-out: Fatty acid synthase (Homo sapiens) (UniProt P49327); assay: LTEA_HepaRG_FASN: Life Technologies and Expression Analysis (LTEA) Assay for Fatty Acid Synthase (FASN) using HepaRG (AID 2283448); details: mRNA level, 48 h; actives raise or lower the signal;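 as to AC50: differentiated human HepaRG liver cells in serum-free induction medium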
Method in brief: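 In human HepaRG cultures, 48 h chemical exposure (up to 100 uM, 0.5% DMSO) preceded TaqMan qRT-PCR of FASN.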

[4] = read-out: Cyclin Dependent Kinase Inhibitor 1A (CDKN1A), CDKN1A (gene 1026); assay: LTEA_HepaRG_CDKN1A: Life Technologies and Expression Analysis (LTEA) Assay for Cyclin Dependent Kinase Inhibitor 1A (CDKN1A) using HepaRG (AID 2283450); details: mRNA level, 48 h; actives raise or lower the signal
Method in brief: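 Gain or loss of CDKN1A transcript is scored by bidirectional fitting against 0.5% DMSO vehicle. Human HepaRG cultures receive chemicals for 48 h across an 8-point series peaking at 100 uM; expression comes from qRT-PCR.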

[5] = read-out: Cyclin D1 (CCND1), CCND1 (gene 595); assay: LTEA_HepaRG_CCND1: Life Technologies and Expression Analysis (LTEA) Assay for Cyclin D1 (CCND1) using HepaRG (AID 2283451); details: mRNA level, 48 h; actives raise or lower the signal;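 as to AC50: differentiated human HepaRG liver cells in serum-free induction medium; TaqMan qRT-PCR transcript level normalised to ACTB GAPDH and POLR2A housekeeping genes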
Method in brief: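 Expression change is measured by qRT-PCR in HepaRG cells after 48 h treatment across eight concentrations topping at 100 uM, with duplicate wells and DMSO (0.5%) serving as baseline for bidirectional fitting.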

[6] = read-out: catalase (CAT), CAT (gene 847); assay: LTEA_HepaRG_CAT: Life Technologies and Expression Analysis (LTEA) Assay for catalase (CAT) using HepaRG (AID 2283452); details: mRNA level, 48 h; actives raise or lower the signal;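 as to AC50: TaqMan qRT-PCR signal normalized to ACTB GAPDH and POLR2A housekeeping genes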
Method in brief: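 HepaRG cells in serum-free induction medium, 0.5% DMSO vehicle, exposed 48 h in duplicate over 8 half-log concentrations from 100 uM. CAT mRNA measured by qRT-PCR, normalized to ACTB, GAPDH, POLR2A; bidirectional fit versus DMSO.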

[7] = read-out: flavin-containing dimethylaniline monooxygenases 3 (FMO3), FMO3 (gene 2328); assay: LTEA_HepaRG_FMO3: Life Technologies and Expression Analysis (LTEA) Assay for flavin-containing dimethylaniline monooxygenases 3 (FMO3) using HepaRG (AID 2283453); details: mRNA level, 48 h; actives raise or lower the signal;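 as to AC50: differentiated human HepaRG liver cells in serum-free induction medium; FMO3 transcript by TaqMan qRT-PCR normalized to ACTB GAPDH and POLR2A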
Method in brief: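 Eight-point concentration-response in serum-free HepaRG cultures (top 100 uM, 0.5% DMSO, 48 h). Read-out: FMO3 mRNA level normalized to three endogenous control genes, fitted bidirectionally versus vehicle.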

[8] = read-out: Cytochrome P450 (CYP1A1), CYP1A1 (gene 1543); assay: LTEA_HepaRG_CYP1A1: Life Technologies and Expression Analysis (LTEA) Assay for Cytochrome P450 (CYP1A1) using HepaRG (AID 2283454); details: mRNA level, 48 h; actives raise or lower the signal
Method in brief: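 Using HepaRG cultures with 0.5% DMSO as vehicle, eight-concentration exposures (max 100 uM) lasted 48 h. Transcript levels were measured by TaqMan qRT-PCR and normalized to ACTB, GAPDH and POLR2A.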

[9] = CEETOX_H295R_ESTRONE: CeeTox H295R High-throughput Steroidogenesis Assay for Estrone (AID 2283441); details: actives raise or lower the signal;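 also: estrone secreted into medium measured by LC-MS/MS after dansyl derivatization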;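 as to AC50: human adrenal H295R cells prestimulated with forskolin for two days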
Method in brief: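 Forskolin-stimulated H295R cells are treated 48 h with chemical, and estrone in the medium is measured by LC-MS/MS. Activity is fitted in both directions relative to DMSO controls, with chemicals diluted until MTT viability reaches at least 70%.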

[10] = read-out: Cyclin D2 (CCND2), CCND2 (gene 894); assay: LTEA_HepaRG_CCND2: Life Technologies and Expression Analysis (LTEA) Assay for Cyclin D2 (CCND2) using HepaRG (AID 2283449); details: mRNA level, 48 h; actives raise or lower the signal;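 also: CCND2 transcript measured by TaqMan qRT-PCR and normalised to three housekeeping genes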
Method in brief: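 HepaRG, 48 h dosing, 8-pt half-log curve from 100 uM, 0.5% DMSO; duplicate wells. Readout: CCND2 transcript by microfluidic qRT-PCR, housekeeping-normalised; bidirectional fit vs DMSO baseline.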

Measured: AC50

Chain of Fatty acid synthase (Homo sapiens) (P49327 whole entry, looked up): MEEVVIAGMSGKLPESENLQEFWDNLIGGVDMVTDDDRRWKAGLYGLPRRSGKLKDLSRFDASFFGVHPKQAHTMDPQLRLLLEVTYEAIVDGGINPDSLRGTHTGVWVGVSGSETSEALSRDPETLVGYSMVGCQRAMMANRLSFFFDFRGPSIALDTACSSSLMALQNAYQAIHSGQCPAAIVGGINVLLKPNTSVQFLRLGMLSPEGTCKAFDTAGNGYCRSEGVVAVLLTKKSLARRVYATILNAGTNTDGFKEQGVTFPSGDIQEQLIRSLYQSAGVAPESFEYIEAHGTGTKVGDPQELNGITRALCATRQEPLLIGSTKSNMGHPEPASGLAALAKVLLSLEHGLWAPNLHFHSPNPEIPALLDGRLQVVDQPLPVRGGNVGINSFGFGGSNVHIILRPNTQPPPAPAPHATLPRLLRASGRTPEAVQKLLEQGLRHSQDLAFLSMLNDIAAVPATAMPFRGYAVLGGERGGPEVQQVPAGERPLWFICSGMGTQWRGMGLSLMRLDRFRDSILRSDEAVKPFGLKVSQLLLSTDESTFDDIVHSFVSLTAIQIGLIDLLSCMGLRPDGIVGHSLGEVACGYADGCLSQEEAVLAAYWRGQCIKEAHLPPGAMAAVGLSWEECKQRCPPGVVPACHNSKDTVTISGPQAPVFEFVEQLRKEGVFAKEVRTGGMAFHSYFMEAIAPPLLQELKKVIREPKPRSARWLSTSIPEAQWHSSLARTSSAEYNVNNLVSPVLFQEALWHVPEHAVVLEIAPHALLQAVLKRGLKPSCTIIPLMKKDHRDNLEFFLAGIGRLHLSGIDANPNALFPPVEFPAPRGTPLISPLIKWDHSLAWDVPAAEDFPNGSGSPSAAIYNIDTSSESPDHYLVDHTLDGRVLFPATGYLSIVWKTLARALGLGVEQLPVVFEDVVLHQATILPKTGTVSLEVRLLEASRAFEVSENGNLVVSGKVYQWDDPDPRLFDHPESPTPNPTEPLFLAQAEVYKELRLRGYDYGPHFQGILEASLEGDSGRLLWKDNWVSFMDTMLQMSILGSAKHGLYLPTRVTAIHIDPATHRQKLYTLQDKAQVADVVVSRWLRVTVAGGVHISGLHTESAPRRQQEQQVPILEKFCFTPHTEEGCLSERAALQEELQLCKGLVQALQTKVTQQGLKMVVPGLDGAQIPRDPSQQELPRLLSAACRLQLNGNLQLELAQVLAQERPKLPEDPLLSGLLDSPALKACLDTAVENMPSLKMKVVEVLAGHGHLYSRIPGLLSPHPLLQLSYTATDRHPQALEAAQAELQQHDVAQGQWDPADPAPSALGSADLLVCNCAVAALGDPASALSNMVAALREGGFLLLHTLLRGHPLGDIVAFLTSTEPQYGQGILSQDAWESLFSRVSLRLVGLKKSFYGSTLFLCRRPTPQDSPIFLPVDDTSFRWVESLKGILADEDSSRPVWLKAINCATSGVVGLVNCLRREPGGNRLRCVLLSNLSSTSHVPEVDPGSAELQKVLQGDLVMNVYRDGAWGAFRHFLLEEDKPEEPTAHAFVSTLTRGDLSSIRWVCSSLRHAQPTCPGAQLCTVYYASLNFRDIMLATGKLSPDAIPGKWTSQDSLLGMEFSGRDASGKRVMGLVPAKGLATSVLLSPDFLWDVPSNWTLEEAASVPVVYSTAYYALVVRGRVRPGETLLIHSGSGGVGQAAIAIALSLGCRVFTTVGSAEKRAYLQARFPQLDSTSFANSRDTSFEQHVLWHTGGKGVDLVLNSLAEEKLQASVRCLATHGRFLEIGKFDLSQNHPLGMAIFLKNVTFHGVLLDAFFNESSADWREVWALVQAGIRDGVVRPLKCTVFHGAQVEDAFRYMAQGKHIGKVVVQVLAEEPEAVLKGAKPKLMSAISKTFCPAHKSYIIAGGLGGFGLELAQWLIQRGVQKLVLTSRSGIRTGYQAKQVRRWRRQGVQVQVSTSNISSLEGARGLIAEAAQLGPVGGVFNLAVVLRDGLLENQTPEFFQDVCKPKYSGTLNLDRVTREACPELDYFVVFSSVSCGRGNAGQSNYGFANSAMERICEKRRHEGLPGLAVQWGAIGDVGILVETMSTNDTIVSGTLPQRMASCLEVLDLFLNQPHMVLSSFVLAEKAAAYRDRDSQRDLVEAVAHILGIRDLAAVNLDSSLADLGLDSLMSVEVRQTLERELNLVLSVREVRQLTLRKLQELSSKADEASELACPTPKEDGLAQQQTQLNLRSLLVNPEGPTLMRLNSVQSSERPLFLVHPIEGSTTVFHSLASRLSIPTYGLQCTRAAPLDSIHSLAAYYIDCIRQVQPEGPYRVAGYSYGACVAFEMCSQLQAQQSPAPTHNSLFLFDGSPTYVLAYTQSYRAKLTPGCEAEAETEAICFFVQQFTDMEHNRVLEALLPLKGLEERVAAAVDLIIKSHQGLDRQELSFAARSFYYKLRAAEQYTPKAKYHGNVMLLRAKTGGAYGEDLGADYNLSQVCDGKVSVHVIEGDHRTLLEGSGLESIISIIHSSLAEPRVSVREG

CCCCOC(=O)c1ccc(O)cc1
active: [1] 3.6 µM
not listed: [9] | [10]
inactive: all other assays above

COc1cccc([C@H](O)C2CCN(CCc3ccc(F)cc3)CC2)c1OC
active: [1] 0.405 µM | [8] 54.5 µM
not listed: [10]
inactive: all other assays above

CCCCCCCCCCCCO
not listed: [1] | [9]
inactive: all other assays above

CCCCOC(=O)CC(CC(=O)OCCCC)(OC(C)=O)C(=O)OCCCC
not listed: [1] | [9]
inactive: all other assays above

CCCCCCCCOc1ccc(C(=O)c2ccccc2)c(O)c1
active: [8] 50 µM
not listed: [1] | [9]
inactive: all other assays above

CCN(CC)C(=O)c1cc(S(=O)(=O)Cc2ccccc2)c(N2CCC(c3ccccc3)CC2)cc1N(CC)CCN(C)C
inactive: [10] | [4] | [5]
active: [2] 30.3 µM | [3] 4.87 µM | [7] 29.4 µM | [8] 7.21 µM

CC(C)(c1cc(Br)c(O)c(Br)c1)c1cc(Br)c(O)c(Br)c1
active: [1] 4.87 µM | [2] 92.5 µM | [4] 92.3 µM | [5] 47.8 µM
inactive: [3] | [10] | [7] | [8]

OC12N=C(c3ccccc3)SC1Cc1cc(Cl)ccc12 (stereo unspecified)
inactive: [9] | [1] | [2] | [4]
active: [3] 2.18 µM | [5] 9.92 µM | [7] 15.7 µM | [8] 1.21 µM

CC(=O)N1CCN(c2ccc(OC[C@H]3CO[C@](Cn4ccnc4)(c4ccc(Cl)cc4Cl)O3)cc2)CC1
active: [9] 1.47 µM | [2] 89.3 µM | [3] 26.1 µM | [4] 12.3 µM | [5] 91.1 µM | [6] 13.1 µM | [7] 11.8 µM | [8] 0.698 µM
inactive: [1] | [10]

Cc1cc2c(cc1C(F)(F)F)N(C(=O)Nc1ccc(Oc3cccnc3C)nc1)CC2
inactive: [9] | [3] | [4] | [5]
active: [1] 0.257 µM | [2] 78.5 µM | [6] 46 µM | [7] 46 µM | [8] 3.67 µM

Clc1ccccc1C(c1ccccc1)(c1ccccc1)n1ccnc1
inactive: [2] | [10]
active: [9] 0.41 µM | [1] 0.00734 µM | [3] 23.1 µM | [4] 91.2 µM | [5] 82.1 µM | [6] 21 µM | [7] 96.5 µM | [8] 9.17 µM

O=C(Nc1ccc(Cl)cc1)Nc1ccc(Cl)c(Cl)c1
inactive: [9] | [4] | [5]
active: [1] 0.318 µM | [2] 23.1 µM | [3] 17.5 µM | [7] 22.9 µM | [8] 27.7 µM

Cc1oc2c(NC(=O)c3c(Cl)cccc3Cl)cccc2c1C(C)(C)O
active: [3] 31.2 µM | [7] 37.2 µM | [8] 8.74 µM
inactive: [1] | [2] | [4] | [5]

CCCCCCCCCCCC[N+](C)(C)C
active: [2] 82.5 µM | [3] 80.9 µM | [4] 82 µM | [5] 82.7 µM | [6] 75.4 µM | [7] 79.3 µM | [8] 67.8 µM
inactive: [1]

COCC(C)OCC(C)OCC(C)O (stereo unspecified)
not listed: [1] | [6] | [9]
inactive: all other assays above

c1ccc2n[nH]nc2c1
not listed: [1] | [6] | [9]
inactive: all other assays above

Clc1cc(Cl)c2c(c1)N=C1CCCCCN1C2
active: [8] 1.61 µM
not listed: [6] | [9] | [10]
inactive: all other assays above

CC[C@H](NC(=O)c1cc(F)ccc1NS(=O)(=O)c1cccc2cccnc12)c1ccccc1
active: [7] 34 µM | [8] 47.1 µM
inactive: [2] | [3] | [10] | [4] | [5]

CCCCCCCCOC(=O)c1cc(O)c(O)c(O)c1
active: [1] 2.44 µM | [8] 50 µM
not listed: [6] | [10]
inactive: all other assays above

Oc1ccc2ccccc2c1
active: [8] 66.8 µM
not listed: [9]
inactive: all other assays above

O=C1c2ccccc2C(=O)N1CCc1noc(-c2ccc(CN3CCCCCC3)s2)n1
active: [8] 8.04 µM
not listed: [9] | [10]
inactive: all other assays above

Cc1ccc2oc(CN(Cc3ccccc3)C(=O)Nc3c(F)cc(F)cc3F)c(-c3ccc(Cl)cc3)c2c1
active: [1] 0.505 µM | [7] 59.5 µM | [8] 22 µM
not listed: [6]
inactive: all other assays above

CCCCCCCCN(C)CCCCCCCC
not listed: [6] | [9] | [10]
inactive: all other assays above

O=C(OCCCCCCOC(=O)c1ccccc1)c1ccccc1
not listed: [1] | [9]
inactive: all other assays above

O=C(O)Cc1cc(I)c(Oc2ccc(O)c(I)c2)c(I)c1
inactive: [10] | [8]
active: [2] 88.6 µM | [3] 50 µM | [4] 82.7 µM | [5] 87.5 µM | [6] 9.92 µM | [7] 91.2 µM

CN1C(=O)CC[C@H]1c1cccnc1
active: [8] 76.9 µM
not listed: [1] | [9]
inactive: all other assays above

NC(=O)c1nc(-c2cccc(-c3cc(F)ccc3OCC(F)(F)C(F)(F)F)c2)n[nH]1
active: [3] 79 µM | [8] 20.1 µM
not listed: [6] | [10]
inactive: all other assays above

O=C(O)Cn1c(=O)n(Cc2ccc(Br)cc2F)c(=O)c2ccc(Cl)cc21
active: [1] 73.3 µM | [8] 87.8 µM
not listed: [10]
inactive: all other assays above

C[C@]12CC[C@@H]3c4ccc(O)cc4CC[C@H]3[C@@H]1CCC2=O
active: [1] 0.849 µM | [7] 50 µM
not listed: [8] | [9]
inactive: all other assays above

CO[C@H]1/C=C/O[C@@]2(C)Oc3c(C)c(O)c4c(O)c(c(/C=N/N5CCN(C)CC5)c(O)c4c3C2=O)NC(=O)/C(C)=C\C=C\[C@H](C)[C@H](O)[C@@H](C)[C@@H](O)[C@@H](C)[C@H](OC(C)=O)[C@@H]1C
active: [8] 31.2 µM
not listed: [9] | [10]
inactive: all other assays above

CC(C)(C)c1cc(/C=C2\SC(N)=NC2=O)cc(C(C)(C)C)c1O
inactive: [9] | [2] | [8]
active: [1] 0.897 µM | [3] 12.2 µM | [4] 22.2 µM | [5] 39.3 µM | [6] 16.5 µM | [7] 23.9 µM

C[C@]12CC[C@@H]3c4ccc(O)cc4CC[C@H]3[C@@H]1CC[C@H]2O
active: [1] 2 µM | [4] 50 µM | [8] 18.5 µM
not listed: [6] | [9]
inactive: all other assays above

O=c1c(-c2ccc(O)cc2)coc2cc(O)cc(O)c12
active: [1] 12.4 µM
not listed: [9] | [10]
inactive: all other assays above

CCCCCCCC[Si](OCC)(OCC)OCC
not listed: [6] | [9] | [10]
inactive: all other assays above

Cc1c2ccccc2c(C)c2c1ccc1ccccc12
active: [9] 0.657 µM | [2] 66.1 µM | [3] 51 µM | [4] 35.1 µM | [5] 86.4 µM | [7] 34.2 µM | [8] 11.9 µM
inactive: [1]

CC(C)(O)c1ccc(CNC(=O)c2cccnc2Oc2ccc3nonc3c2)cc1
active: [8] 34.7 µM
not listed: [1] | [6] | [9]
inactive: all other assays above

O=C1CCC(C2CCCCC2)CC1
active: [8] 50 µM
not listed: [6] | [9]
inactive: all other assays above

CN1C(=O)N(c2ccccc2Br)Cc2cnc(Nc3ccc4c(c3)OCC(CO)O4)nc21 (stereo unspecified)
active: [9] 0.326 µM | [1] 0.661 µM | [2] 90.4 µM | [3] 78.3 µM | [5] 50 µM | [6] 67.2 µM | [7] 44.8 µM | [8] 12.1 µM
inactive: [4]
